Assay results taken from PubChem BioAssay.
Inconclusive results are not listed. Activity calls are given as the source filed them.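 The calls were made as follows, unless noted: active = viability at or below 10% of carrier control in both of two separate runs; inconclusive = viability at or below 10% in only one of the two runs; inactive = the rest.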

Columns and labels:
[1] = Her2 expression decrease, cell viability multiplex – SKBR3 breast tumor cells, AlphaScreen, ATP viability, primary screen (AID 461;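 active = Her2 level under about 52% in both replicate screens, with viability over 70% of control, limit read from the data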;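 as to Her2 level: lower value means less Her2 protein in the cells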;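 as to viability: percent of carrier control wells set as 100% viability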); settings: SKBR3 Her2 protein level, 18-24 h, measured here: SKBR3 viability, ATP luminescence, at 10 µM
[2] = biological target: Receptor tyrosine-protein kinase erbB-2 (Homo sapiens) (UniProt P04626); experiment: as above; settings: 18-24 h, at 10 µM, stronger effect = lower value
Sequence of Receptor tyrosine-protein kinase erbB-2 (Homo sapiens) (P04626 whole entry, looked up): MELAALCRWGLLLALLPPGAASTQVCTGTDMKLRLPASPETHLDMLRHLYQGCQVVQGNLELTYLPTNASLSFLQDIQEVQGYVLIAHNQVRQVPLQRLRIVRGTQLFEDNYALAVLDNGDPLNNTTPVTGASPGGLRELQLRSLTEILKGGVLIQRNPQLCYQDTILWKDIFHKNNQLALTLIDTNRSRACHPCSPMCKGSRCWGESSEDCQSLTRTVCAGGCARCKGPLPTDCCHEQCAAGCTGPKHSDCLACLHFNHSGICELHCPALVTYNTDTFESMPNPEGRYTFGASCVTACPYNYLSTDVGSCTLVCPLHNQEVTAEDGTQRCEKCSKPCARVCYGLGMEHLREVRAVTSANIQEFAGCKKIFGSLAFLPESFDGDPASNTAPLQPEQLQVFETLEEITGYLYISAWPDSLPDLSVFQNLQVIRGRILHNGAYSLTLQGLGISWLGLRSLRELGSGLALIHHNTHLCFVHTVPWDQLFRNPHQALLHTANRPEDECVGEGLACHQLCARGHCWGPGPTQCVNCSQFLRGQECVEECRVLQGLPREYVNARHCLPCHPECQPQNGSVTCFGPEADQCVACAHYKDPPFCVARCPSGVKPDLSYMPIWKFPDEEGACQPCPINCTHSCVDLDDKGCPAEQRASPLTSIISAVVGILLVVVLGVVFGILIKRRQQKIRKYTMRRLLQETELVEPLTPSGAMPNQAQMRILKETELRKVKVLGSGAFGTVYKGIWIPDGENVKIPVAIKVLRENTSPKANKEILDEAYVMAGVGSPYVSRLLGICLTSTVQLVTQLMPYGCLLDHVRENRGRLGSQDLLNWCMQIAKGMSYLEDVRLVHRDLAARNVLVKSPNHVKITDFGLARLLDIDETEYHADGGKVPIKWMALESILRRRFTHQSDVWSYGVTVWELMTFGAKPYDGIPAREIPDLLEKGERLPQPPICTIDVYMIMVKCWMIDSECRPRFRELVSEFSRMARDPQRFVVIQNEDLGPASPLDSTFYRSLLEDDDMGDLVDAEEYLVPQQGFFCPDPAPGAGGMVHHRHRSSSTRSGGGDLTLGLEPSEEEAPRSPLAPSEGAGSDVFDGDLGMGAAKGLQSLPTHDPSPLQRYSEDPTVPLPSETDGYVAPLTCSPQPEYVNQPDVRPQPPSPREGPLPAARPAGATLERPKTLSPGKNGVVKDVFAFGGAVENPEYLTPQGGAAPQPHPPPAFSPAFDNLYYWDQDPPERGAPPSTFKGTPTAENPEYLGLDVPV

[3] = reduced viability of SK-BR-3 breast cancer cells – cell-based, 24 h, human, pilot screen (AID 572); settings: SK-BR-3 viability, CellTiter-Glo luminescence, at 10 µM, stronger effect = lower value;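 also: compound exposure lasted between 18 and 24 h rather than exactly 24 h; 100% = carrier-treated control wells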
[4] = HUVEC growth inhibition – cell-based, human, primary screen (AID 575;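 active = viability at or below 30% in both replicate assays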;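 also: 100% = median of untreated cell wells with 0.1% DMSO on each plate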); settings: HUVEC proliferation, CellTiter-Glo luminescence, 72 h; at 10 µM; stronger effect = lower value
[5] = H69AR cell proliferation blockers – human, duplicate replicates, primary screen (AID 580;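 active = viability at or under a set limit in both replicates, limit being median viability minus 3 SD, cut at about 48% in these data, passing the limit was not always enough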;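 also: 100% = mean luminescence of untreated wells and 0% = no signal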); settings: H69AR lung tumor cells viability, ATP luminescence, 72 h; at 10 µM; stronger effect = lower value
[6] = MRP1 drug-resistance reversers in H69AR cells – cell-based, doxorubicin co-treatment, pilot screen (AID 601;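 active = viability loss from added drug above about 55%, and viability with drug at most 40%, in both replicates, limit read from the data, passing the limit was not always enough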); settings: CellTiter-Glo, 72 h, at 10 µM; for differential viability (reversal): stronger effect = higher value
[7] = yeast transport mutant growth inhibition pilot in 384-well plates, post-Golgi transport modulator project (AID 636; in the data active = inhibition above about 31%); settings: absorbance 615 nm, about 18 h, stronger effect = higher value
[8] = growth suppression of yeast trafficking mutant, preliminary HTS, modulators of trafficking downstream of Golgi apparatus project, 1536-format plate, OD 615 nm (AID 637; in the data active = inhibition above about 30%); settings: yeast transport mutant growth, absorbance 615 nm, 18 h; stronger effect = higher value
[9] = S. cerevisiae growth inhibition in permissive medium (OD615), pilot counter-assay for S. cerevisiae lifespan shortening project, permissive growth control (AID 705;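 active = growth inhibition above 25% in both replicates, a cutoff set 3 SD above the mean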); settings: OD615, 24 h, at 10 µM, stronger effect = higher value
[10] = S. cerevisiae growth inhibition in restrictive medium, OD615, pilot screen, restrictive growth control, yeast lifespan reduction project (AID 706;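 active = growth inhibition above a set limit, 3 SD over mean compound inhibition, in both replicates, cut at about 43% in these data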;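 also: modified DeaD lifespan yeast strain shifted to restrictive glucose medium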); settings: OD615, 48 h, at 10 µM, stronger effect = higher value
[11] = doxorubicin toxicity protection in MRP-1 cells – H69AR cells, CellTiter-Glo, duplicate, MRP-1 activator project, pilot screen (AID 807;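 active = viability increase at or above a cutoff of the median across tested compounds plus 3 SD, cut at about 8.5% in these data, passing the limit was not always enough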;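 also: compound pretreatment 18-22 h then 72 h combined with doxorubicin; 0% = doxorubicin alone and 100% = vehicle without doxorubicin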); settings: H69AR viability with doxorubicin, CellTiter-Glo luminescence; at 10 µM; stronger effect = higher value
[12] = viability of HCT116 without oncogenic beta-catenin – human colon tumor cells, pilot screen (AID 823;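 active = cell viability at or below a set limit in both duplicate runs, the limit being the all-compound median minus 4 SD, cut at about 23% in these data, passing the limit was not always enough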;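 also: 0% = wells killed by 20 µM Hyamine and 100% = untreated DMSO cell wells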); settings: HCT116 beta-catenin knockout viability, CellTiter-Glo, 60 h; at 10 µM; stronger effect = lower value
[13] = viability of PTEN-null HCT116 cells – cell-based, HCT116 clonal line, CellTiter-Glo, pilot screen (AID 824;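 active = viability at or below 27.92% in each of two runs, the all-compound median minus 4 SD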;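 also: 0% = 20 µM Hyamine control and 100% = vehicle cell control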); settings: HCT116 PTEN-deleted viability, 60 h, at 10 µM, stronger effect = lower value
[14] = RAM pathway blockade in budding yeast – dse1pr::URA3 reporter, 5-FOA selection, pilot screen (AID 869;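 active = inhibition over a set limit, the all-compound mean plus 3 SD, in both replicate runs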;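 also: 0% = DMSO wells with no growth and 100% = 10 µM 1-NA-PP1 with full growth; RAM network block rescues cells from 5-FOA so hits raise OD615 growth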); settings: S. cerevisiae dse1pr::URA3 5-FOA growth, OD615, 2 d; at 10 µM; stronger effect = higher value; strain carries analog-sensitive mutant Cbk1 kinase
[15] = RAM signaling pathway blockade in yeast – S. cerevisiae, Pdr1DBD-CYC8 efflux-inhibited sensitized strain, primary screen (AID 1298;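 active = RAM network inhibition above 8.4% in each of two replicates, 3 SD over the compound average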;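 also: 0% = DMSO untreated cells without growth and 100% = 10 µM 1-NA-PP1 full growth; higher means more yeast growth rescued from 5-FOA killing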); settings: S. cerevisiae cbk1-as DSE1-URA3 strain, 5-FOA growth OD615, 2 d; at 50 µM; stronger effect = higher value
[16] = H69AR cells + 2 uM doxorubicin, measured here: viability with 2 uM doxorubicin, stronger effect = lower value
[17] = H69AR cells, compound alone cytotoxicity

COc1ccc(N(CC(=O)Nc2ccc3c(c2)OCCO3)S(=O)(=O)c2cccnc2)cc1
91%: viability [1]
87.5%: viability [6, 16]
inactive: Her2 level [2] 108% | viability [3] 91% | viability [4] 104% | viability [5] 92.5% | differential viability (reversal) ([6]; H69AR cells + 2 uM doxorubicin) 4.99% | inhibition [7] -5.13% | inhibition [8] -3.83% | growth inhibition [9] -10.3% | growth inhibition [10] 0.75% | viability increase [11] -2.05% | viability [12] 102% | viability [13] 99.7% | inhibition [14] 1.63% | RAM network inhibition [15] 4.76%
92.5%: viability [6, 17]

COC(=O)COc1cccc(NC(=O)COc2ccccc2)c1
99.5%: viability [1]
inactive: Her2 level [2] 122% | viability [3] 99.5% | viability [4] 90.7% | viability [5] 96.5% | differential viability (reversal) ([6]; H69AR cells + 2 uM doxorubicin) 3.21% | inhibition [7] -0.13% | inhibition [8] -7.33% | growth inhibition [9] -12.5% | growth inhibition [10] 3.51% | viability increase [11] -0.74% | viability [12] 97.2% | viability [13] 93.7% | inhibition [14] 1.66% | RAM network inhibition [15] 2.45%
93.2%: viability [6, 16]
96.5%: viability [6, 17]

O=C(O)C1CCCN(S(=O)(=O)c2ccc(Cl)s2)C1 (stereo not given)
inactive: Her2 level [2] 124% | viability [3] 91% | viability [4] 102% | viability [5] 93.1% | differential viability (reversal) ([6]; H69AR cells + 2 uM doxorubicin) 4.47% | inhibition [7] -4.8% | inhibition [8] 0.5% | growth inhibition [9] -4.79% | growth inhibition [10] 7.83% | viability increase [11] 0.34% | viability [12] 100% | viability [13] 102% | inhibition [14] 2.21% | RAM network inhibition [15] 0.99%
88.6%: viability [6, 16]
91%: viability [1]
93.1%: viability [6, 17]

c1ccc2c(c1)nc(NC1CCCCC1)c1nncn12
98.5%: viability [1]
70.9%: viability [6, 16]
90.8%: viability [6, 17]
inactive: Her2 level [2] 109% | viability [3] 98.5% | viability [4] 86.6% | viability [5] 90.8% | differential viability (reversal) ([6]; H69AR cells + 2 uM doxorubicin) 19.9% | inhibition [7] -5% | inhibition [8] -1.17% | growth inhibition [9] -8.94% | growth inhibition [10] -7.48% | viability increase [11] -6.65% | viability [12] 89.9% | viability [13] 83.3% | inhibition [14] 0.325% | RAM network inhibition [15] 2.5%

Cc1ccc2c(c1)-c1c(cnn1CC(=O)NC(C)CCc1ccco1)CO2 (stereo not given)
91.1%: viability [6, 16]
inactive: Her2 level [2] 87% | viability [3] 85.5% | viability [4] 91.5% | viability [5] 85.9% | differential viability (reversal) ([6]; H69AR cells + 2 uM doxorubicin) -5.22% | inhibition [7] -4.36% | inhibition [8] 0.83% | growth inhibition [9] -10.4% | growth inhibition [10] -5.76% | viability increase [11] -3.78% | viability [12] 88.8% | viability [13] 87% | inhibition [14] 2.04% | RAM network inhibition [15] 7.88%
85.9%: viability [6, 17]
85.5%: viability [1]

O=S(=O)(c1ccc(F)cc1)N1CCC(N2CCCC2)CC1
80.9%: viability [6, 16]
91.2%: viability [6, 17]
inactive: Her2 level [2] 96% | viability [3] 104% | viability [4] 89% | viability [5] 91.2% | differential viability (reversal) ([6]; H69AR cells + 2 uM doxorubicin) 10.3% | inhibition [7] -4.4% | inhibition [8] 3.67% | growth inhibition [9] -0.015% | growth inhibition [10] -5.88% | viability increase [11] -2.89% | viability [12] 96.2% | viability [13] 95.9% | inhibition [14] 1.23% | RAM network inhibition [15] 0.93%
104%: viability [1]

O=C(C1CCN(S(=O)(=O)c2cccc3cccnc23)CC1)N1CCN(C2CCCCC2)CC1
inactive: Her2 level [2] 102% | viability [3] 102% | viability [4] 99.9% | viability [5] 102% | differential viability (reversal) ([6]; H69AR cells + 2 uM doxorubicin) 2.56% | inhibition [7] -2.8% | inhibition [8] -0.49% | growth inhibition [9] 6.08% | growth inhibition [10] 0.815% | viability increase [11] -2.03% | viability [12] 97.8% | viability [13] 98.7% | inhibition [14] 1.12% | RAM network inhibition [15] 7.73%
102%: viability [1] | viability [6, 17]
99.2%: viability [6, 16]

CCC(Oc1ccccc1)C(=O)Nc1ccccc1OC (stereo not given)
86%: viability [1]
inactive: Her2 level [2] 72.5% | viability [3] 86% | viability [4] 99.4% | viability [5] 97.4% | differential viability (reversal) ([6]; H69AR cells + 2 uM doxorubicin) 12.6% | inhibition [7] -6.35% | inhibition [8] 3.61% | growth inhibition [9] -1.92% | growth inhibition [10] 8.91% | viability increase [11] -3.52% | viability [12] 90% | viability [13] 87% | inhibition [14] 1.94% | RAM network inhibition [15] 5.73%
97.4%: viability [6, 17]
84.8%: viability [6, 16]

C=CCOc1ccc(/C(CC)=N/O)c(OC)c1
93.5%: viability [1]
inactive: Her2 level [2] 104% | viability [3] 93.5% | viability [4] 70.4% | viability [5] 101% | differential viability (reversal) ([6]; H69AR cells + 2 uM doxorubicin) 10.5% | inhibition [7] -1.82% | inhibition [8] 0.5% | growth inhibition [9] -19.1% | growth inhibition [10] -11.4% | viability increase [11] -0.09% | viability [12] 96.7% | viability [13] 105% | inhibition [14] 0.56% | RAM network inhibition [15] -0.68%
90.9%: viability [6, 16]
101%: viability [6, 17]

COC(=O)c1ccsc1NC(=O)CN1C(=O)CCC1=O
69.2%: viability [6, 16]
83.5%: viability [1]
91.6%: viability [6, 17]
inactive: Her2 level [2] 121% | viability [3] 83.5% | viability [4] 83.1% | viability [5] 91.6% | differential viability (reversal) ([6]; H69AR cells + 2 uM doxorubicin) 22.4% | inhibition [7] -1.33% | inhibition [8] 15.7% | growth inhibition [9] -2.7% | growth inhibition [10] -9.07% | viability increase [11] -1.57% | viability [12] 100% | viability [13] 98.7% | inhibition [14] -0.08% | RAM network inhibition [15] 0.15%
